# Only a selection was taken, and hits are over-represented in it overall.
# U2OS ROS induce = cancer cell ROS induction; 46,000 tested, 2% active; ROS induction (% of piperlongumine), % at 10 µM; AID 624156; U2OS ROS induction, H2DCF-DA fluorescence; in the data active means ROS induction above about 79%, passing the limit was not always enough;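 further: 0% = DMSO vehicle median and 100% = reference compound median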
# * marks the source's active call; other numbers are inactive results.
SMILES,U2OS ROS induce
O=c1c2ccccc2nc(CSc2ncnc3ccccc23)n1-c1ccccc1F,26.6
COCc1cc(OC(=O)N(C)C)nc(COc2ccc(Cl)cc2)n1,-8.5
COC(=O)C1=COC(C)C2CN3CCC4(C(=O)Nc5ccccc54)C3CC12 (stereo not given),10.3
C[C@@H]1CN([C@@H](C)CO)C(=O)CCCn2nncc2CO[C@@H]1CN(C)C(=O)Oc1ccc2ccccc2c1,43.7
CC(C)(C)c1nc2ccccc2c(=O)n1-c1ccc(F)cc1F,9.2
COc1ccc2c(c1)[C@]13CCCC[C@H]1[C@H](C2)N(C)CC3,1.3
OC[C@H]1O[C@@H](Oc2c[nH]c3ccc(Br)c(Cl)c23)[C@H](O)[C@@H](O)[C@H]1O,6.9
C=CCN1C(=O)/C(=C/c2cc(C)n(-c3ccccn3)c2C)C(=O)NC1=S,112.9*
CC1(C)C(C(=O)Nc2ccc(S(=O)(=O)c3ccc(NC(=O)C4C(C)(C)C4(C)C)cc3)cc2)C1(C)C,-8.8
COc1cc[n+](OC(=O)N2CCCCC2)c(C)c1,-4.9
O=[P+](c1ccccc1)c1ccccc1,-0.5
CC[C@@H]1/C=C\C=C\C[C@H](C)C(O)[C@](C)(O)C(=O)[C@H](C)C(O)[C@H](C)C(=O)[C@H](C)[C@@H](O)[C@H](C)/C=C/C(=O)O[C@H]2[C@@H](C)[C@@H](CC1)O[C@@]1(CC[C@@H](C)[C@@H](C[C@H](C)O)O1)[C@@H]2C (stereo not given in full),132.8*
C[C@H]1O[C@@H](O[C@H]2[C@@H](O)C[C@H](O[C@H]3[C@@H](O)C[C@H](O[C@H]4CC[C@@]5(C)[C@H](CC[C@@H]6[C@@H]5CC[C@]5(C)[C@@H](C7=CC(=O)OC7)CC[C@]65O)C4)O[C@@H]3C)O[C@@H]2C)C[C@H](O)[C@@H]1O,114.2*
CC(C)C(O)(C(=O)OCC1=CCN2CCC(O)C12)C(C)O (stereo not given),3.4
CO[C@H]1[C@H](O)[C@H](O[C@H]2CC[C@]3(C)C4CC[C@]5(C)[C@H](C6=CC(=O)OC6)CC[C@]5(O)C4CC[C@@H]3C2)O[C@@H](C)[C@@H]1O (stereo not given in full),2.2
CCNC(=O)[C@H]1O[C@@H](n2cnc3c(N)ncnc32)C(O)[C@H]1O (stereo not given in full),-13.6
COc1ccc([C@H]2Oc3c(I)c(OC)cc(OC)c3C[C@@H]2O)cc1OC,-4.6
CCc1nc2ccccc2c(=O)n1-c1ccccc1Cl,-0.7
C/C=C\C(=O)O[C@@H]1C[C@H]2O[C@@H]3C=C(C)C(=O)C[C@]3(C)[C@]1(C)[C@]21CO1,6.1
C[C@H]1OC(O[C@H]2[C@@H](O)CC(O[C@H]3[C@@H](O)C[C@H](O[C@H]4CC[C@]5(C)C6CC[C@]7(C)[C@@H](C8=CC(=O)OC8)[C@@H](O)C[C@]7(O)[C@@H]6CC[C@@H]5C4)O[C@@H]3C)O[C@@H]2C)C[C@H](O)C1O (stereo not given in full),2.5
CC[C@]12C=CCN3CC[C@@]4(c5ccc(OC)cc5N(C)[C@H]4[C@@](O)(C(=O)OC)[C@@H]1OC(C)=O)[C@@H]32,117.3*
O=C(NC1CN2CCC1CC2)c1cccc(Cl)c1 (stereo not given),87.7*
Cc1ccc2[nH]cc(CC(C)N)c2c1 (stereo not given),-11.3
CC(=O)NCC1CCCN2CCCCC12 (stereo not given),-7.2
CC1(C)C(C(=O)Nc2nccs2)C1(C)C,-4.2
